# Screens from PubChem BioAssay.
# Only some compounds are listed: those with a hit (about 11% of all), similar ones and a draw of the others.
# BAZ2B inh: blocks human BAZ2B. Q9UIF8. AID 504333. 360,000 tested, 4.4% active. Potency, µM (series often up to 114 µM), without a hit: at the top dose activity change, negative = inhibition, actives largely listed as inhibitors. AlphaScreen BAZ2B-H3K14Ac peptide displacement; note: % is set by controls: 0 for no effect and ±100 for the full control effect; nearly all actives have a fitted effect of over 60% in size
#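 AlphaScreen displacement of biotin-H3(5-23)K14Ac peptide (50 nM final) from BAZ2B (50 nM final) in PBS pH 7.4, 0.01% Tween-20; complex preformed 30 min RT, then compounds (top 110 uM) 30 min RT, beads 20 min dark.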
# G9a block: G9a (human) methyltransferase inhibition. 350,000 tested, 8.8% active. AID 504332. Q96KQ7. Potency, µM (series often up to 102 µM), for inactives: at the top dose activity, negative = inhibition, hits mostly inhibitors. G9a H3K9 monomethylation, AlphaScreen, 2 h; note: % is set by controls: 0 for no effect and ±100 for the full control effect; nearly all actives have a fitted effect of over 75% in size
# Target sequence (Q96KQ7 913-1193 limits assumed): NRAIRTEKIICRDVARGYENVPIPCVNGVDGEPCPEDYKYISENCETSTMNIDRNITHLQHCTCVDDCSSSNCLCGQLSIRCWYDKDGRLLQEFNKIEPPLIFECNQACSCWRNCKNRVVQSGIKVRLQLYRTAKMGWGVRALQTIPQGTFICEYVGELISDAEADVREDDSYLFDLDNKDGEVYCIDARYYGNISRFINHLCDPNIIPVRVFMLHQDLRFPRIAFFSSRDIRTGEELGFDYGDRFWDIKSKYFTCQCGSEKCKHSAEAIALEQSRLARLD
#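 Quantitative HTS format: methyltransferase activity on a biotin-tagged H3K9 peptide is measured by AlphaScreen, using a rabbit anti-monomethyl-H3K9 antibody with streptavidin donor and anti-IgG acceptor beads. Final levels are 20 nM enzyme, 500 nM peptide, 20 uM SAM; 2 h RT.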
# JMJD2A Tudor: blocks the human JMJD2A Tudor domain; O75164; AlphaScreen JMJD2A-Tudor / H3K4me3 peptide binding; Potency, µM (series often up to 114 µM), inactives show at the top dose activity change, negative = inhibition, hits mostly inhibitors; 390,000 tested, 4.4% active; note: % is set by controls: 0 for no effect and ±100 for the full control effect; nearly all actives have a fitted effect of over 50% in size
# L3MBTL1 block: inhibitors of human L3MBTL1 | AID 485360 | AlphaScreen L3MBTL1–H3K9me1 peptide binding | Potency, µM (highest dose often 57.1 µM), inactives show at the top dose activity, negative = inhibition, usual class: inhibitors | Q9Y468 | 230,000 tested, 0.66% active; note: % is set by controls: 0 for no effect and ±100 for the full control effect; nearly all actives have a fitted effect of over 60% in size
#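 AlphaScreen assay: L3MBTL1 (50 nM final) was preincubated 30 min at room temperature with biotinylated H3(1-15)K9me1 peptide (75 nM final), then 30 min with library compounds; streptavidin donor and nickel chelate acceptor beads (10 ug/mL final) added, 30 min dark.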
# HP1b chromo inh: blocks HP1-beta chromodomain binding to methylated histone tails; AID 540317; Potency, µM (top dose mostly 114 µM), for inactives: at the highest dose activity change, negative = inhibition, hits mostly inhibitors; 390,000 tested, 0.56% active; AlphaScreen HP1-beta / biotin-H3K9me3 peptide binding; note: nearly all actives have a fitted effect of over 70% in size
# Target sequence (P83916 whole entry, looked up): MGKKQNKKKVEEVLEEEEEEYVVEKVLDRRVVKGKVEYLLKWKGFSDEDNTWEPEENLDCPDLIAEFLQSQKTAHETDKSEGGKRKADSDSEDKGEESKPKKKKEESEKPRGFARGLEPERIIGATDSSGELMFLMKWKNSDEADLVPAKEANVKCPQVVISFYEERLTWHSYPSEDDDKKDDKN
#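 Compound inhibition of the preformed complex between 50 nM HP1-beta and 50 nM biotinylated H3K9me3 peptide was read by AlphaScreen. Buffer was PBS pH 7.4 with 0.01% Tween-20. Incubations ran 30 min at room temperature, with 10 ug/mL donor/acceptor beads.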
# Active calls of the source: *; ? = inconclusive; . = no result given; [ ] = another dose, or the depositor's remark. Calls come from the whole dose curve; as a rule, active = well fitted inhibition curve with a large enough effect; inconclusive = small, poorly fitted or top-dose-only effect; inactive = no such curve, though single readings can be large or run the other way. Potency is the fitted concentration of half-maximal effect.
SMILES,BAZ2B inh,G9a block,JMJD2A Tudor,L3MBTL1 block,HP1b chromo inh
Cc1ccc(N2C(=O)CS(=O)(=O)C23C(=O)N(Cc2ccccc2F)c2ccccc23)cc1Cl (stereo not drawn),-10.9%,-37.1%[59 µM],-6.5%,.,21.8%
CC1C/C(=C/c2ccncc2)C(=O)/C(=C/c2ccncc2)C1 (stereo not drawn),?,-4.6%[59 µM],-13.0%,.,33.7%
CN(C)CCNC(=O)COc1ccc(C23CC4CC(CC(C4)C2)C3)cc1,-31.3%,50.1µM*,-30.8%,-10.6%,-17.8%
CC1CCC(C(C)C)C2=C1C(C#N)(C#N)C(C#N)(C#N)C(c1ccccc1)N2 (stereo not drawn),?,7.08µM*,?,-5.8%,?
O=C(NC(=S)N1CCN(c2ccccc2)CC1)c1ccccc1,-26.2%,1.4%,.,.,.
CCc1ccccc1NC(=O)CSc1nc2ncccc2o1,1.1%,5.5%[59 µM],-10.3%,.,17.7%
CC1CCc2nc(-c3cc4ccc(O)cc4oc3=O)sc2C1 (stereo not drawn),.,.,34.6%[57.1 µM],.,29.0%[57 µM]
CCOc1ccc(S(=O)(=O)N(C(=O)c2ccncc2)c2ccc3oc(C)c(C(=O)OC)c3c2)cc1,-21.8%,?,-17.0%,.,14.4%
CCCCCCSC1=C(C#N)C(=O)NC2(CCCCC2)S1,?,12.6µM*,56.2µM*,-13.4%,?
Cc1nc(CC(=O)Nc2ccc(N(C)C)cc2)cs1,?,14.1µM*,?,.,12.9%
COc1ccc(C(=O)c2c(N)c(-c3nc(-c4ccc(OC)cc4)cs3)c3ccccn23)cc1,-2.6%,2.2%[59 µM],3.0%,.,58.7%
CCCCn1c(NCc2ccc(N(C)C)cc2)nc2ccccc21,39.8µM*,?,39.8µM*,?,?
COc1ccc(N/N=C/c2c(C(=O)O)ccc3ccccc23)cc1,-35.8%,5.9%[12.7 µM],-29.1%,.,33.7%
C#CCOCCOCCOCCNc1nc(N2CCN(C(=O)[C@H](Cc3cc4ccccc4[nH]3)n3cc([C@@H](N)Cc4ccc(O)cc4)nn3)CC2)nc(N2CCN(C(=O)[C@H](Cc3cc4ccccc4[nH]3)n3cc([C@@H](N)CC(C)C)nn3)CC2)n1,?,?,50.1µM*,.,-23.7%
COCCNC(=S)NNc1ccc(Cl)c(C(=O)O)c1,?,17.8µM*,-7.4%[11.4 µM],-21.4%,-16.9%
Cc1cc(Nc2ccc3ccccc3c2)n2ncnc2n1,-32.8%,15.8µM*,-29.6%,3.1%,-9.3%
Cn1c(=O)c(Oc2ccc(Cl)cc2)c(O)c2ccccc21,2.8%,79.4µM*,-0.7%,2.3%,34.2%
CSc1ccc(/C=N/N2CCN(Cc3ccccc3)CC2)cc1,12.6µM*,.,44.7µM*,-12.6%,44.7µM*
CCOc1cc(/C=C2\C(=O)ON=C2c2ccccc2)cc(Br)c1O,28.2µM*,25.1µM*,25.1µM*,.,?
C/C(=N/OC(=O)c1c(-c2ccccc2Cl)noc1C)c1cnccn1,0.4%,5.0%,-10.3%,0.4%,62.8%
C[C@H](CO)N1C[C@H](C)[C@@H](CN(C)CC2CCCCC2)Oc2c(NC(=O)Cc3ccccc3)cccc2C1=O,.,.,56.2µM*,-7.5%,-4.4%
COc1cc(Cl)c(C)cc1NC(=O)c1cnn(-c2ccc(F)cc2F)c1C1CCN(C(=O)OC(C)(C)C)CC1,-5.6%[57.1 µM],?,-31.1%,.,-14.2%
CC(C)COc1ccccc1C1CC(=O)Nc2cc3c(cc21)OCO3 (stereo not drawn),-17.7%,?,?,.,11.8%
COCCNC(=O)c1nc2c(nnn2Cc2cc(C)ccc2C)c(=O)[nH]1,-18.0%,11.2µM*,?,12.7%,10.2%
Cc1cn2c(=O)cc(COC(=O)c3cccc(NC(=O)C(C)Oc4ccccc4)c3)nc2s1 (stereo not drawn),-4.8%,23.2%[59 µM],-14.6%,.,11.2%
SMILES,BAZ2B inh,G9a block,JMJD2A Tudor,L3MBTL1 block,HP1b chromo inh
O=C(NC(=S)Nc1cc([N+](=O)[O-])ccc1O)c1cccnc1,2.3%,11.2µM*,-4.1%,55.8%,5.7%
O=C(CC1C(=O)NCCN1Cc1ccc(F)cc1)NCCN1CCCc2ccccc21 (stereo not drawn),79.4µM*,.,?,-6.4%,-9.5%
Cc1cc(C)c(C)c(S(=O)(=O)N2CCN(C(=O)c3ccco3)CC2)c1C,.,.,-12.5%,.,4.1%
Cc1cc(C)n2c(=O)[nH]nc2c1,.,.,-8.3%,.,47.8%
Cc1ccc(S(=O)(=O)N2CCC(C(=O)Nc3ccc(C)c(Cl)c3)CC2)cc1,1.6%,-26.0%[59 µM],-5.5%,.,35.5%
CCOC(=O)c1cnc2c(C)cc(C)cc2c1NCCCN1CCOCC1,-1.0%,21.3%[59 µM],-7.8%,3.1%,23.3%
Cc1onc(-c2c(Cl)cccc2Cl)c1C(=O)N=C(N)N1CC(C)OC(C)C1 (stereo not drawn),-1.5%,-1.4%,-6.3%,10.0%,28.3%
